This is an account of results in PubChem BioAssay (NCATS).

Structures are written as SMILES. Results filed as inconclusive are left out. A call without a number means that no potency is given here. The source made the active and inactive calls. The call rests on the fitted dose curve; in most records, active means well fitted curve in the direction sought with a large enough effect; inconclusive means small, poorly fitted or top-dose-only effect, or another doubt; inactive means no such curve, though single readings can be large; an effect the other way counts as inactive or inconclusive.

Test [1] has as its target Arylsulfatase A (Homo sapiens) (UniProt P15289). Put plainly: qHTS screen for enhancers of Arylsulfatase A (ASA1): LOPAC Validation Assay (AID 720538). The essentials:
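Cell-based enhancement test: residual ASA activity in SV40-transformed I179S patient fibroblasts is measured by pNCS turnover (0.5mM final, 14h, room temperature) following 48h compound incubation; higher fluorescence indicates activation.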
For orientation: In qHTS, concentration-response curves come from the screen itself.

A short description of test [2]: qHTS for compounds that reverse cellular toxicity of Amyloid beta (A-beta) peptide in yeast: LOPAC Validation Assay (AID 720559). The essentials:
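Here, A-beta-toxic yeast grow with test compounds at 30 C for 48 hr before optical density at 600 nm is recorded; data are normalized against DMSO and the FeCl3-clioquinol control.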

Test [3] in a line: qHTS for Activators of Parkin Expression: LOPAC Validation Assay (NLuc Reporter) (AID 720572; further: potency means the concentration at half of the fitted maximal effect). The essentials: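 Compound effects on Parkin promoter activity were measured as NanoLuc luminescence after 24 h at 37 C. The neuronal reporter line also carried FLuc, which was read first. LOPAC compounds were tested at 7 concentrations, with normalization to DMSO (0%) and positive control (100%).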

Test [4] in a line: qHTS for Activators of Parkin Expression: LOPAC Validation Assay (FLuc Reporter) (AID 720573; further: potency means the concentration at half of the fitted maximal effect). The essentials: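 Readout is FLuc luminescence from neuronal reporter cells (Parkin promoter, FLuc plus NLuc) after 24 h compound exposure in dose response. Values normalized to neutral DMSO and positive-control compounds.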

Chain of Arylsulfatase A (Homo sapiens) (P15289 whole entry, looked up): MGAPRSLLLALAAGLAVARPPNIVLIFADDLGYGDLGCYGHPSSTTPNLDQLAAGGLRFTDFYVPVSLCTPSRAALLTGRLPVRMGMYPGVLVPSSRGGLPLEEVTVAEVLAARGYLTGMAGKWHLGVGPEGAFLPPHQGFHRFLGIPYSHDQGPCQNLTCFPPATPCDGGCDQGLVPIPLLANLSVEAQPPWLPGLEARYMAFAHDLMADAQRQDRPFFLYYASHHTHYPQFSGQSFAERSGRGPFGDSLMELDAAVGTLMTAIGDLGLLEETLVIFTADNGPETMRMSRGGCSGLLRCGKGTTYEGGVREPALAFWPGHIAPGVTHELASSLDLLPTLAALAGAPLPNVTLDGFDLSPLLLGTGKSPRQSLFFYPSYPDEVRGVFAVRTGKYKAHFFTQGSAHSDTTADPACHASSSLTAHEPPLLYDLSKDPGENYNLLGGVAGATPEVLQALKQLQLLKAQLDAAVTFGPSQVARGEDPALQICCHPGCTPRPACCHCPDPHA

For the compound `CN1Cc2sccc2C(c2ccc(O)c(O)c2)C1` (stereo not drawn), the Potency result in test [1], in test [3] and in test [4] was “inactive” throughout. Also, in test [2], the result was inactive.
Consider `COC1(C2=NCCN2)COc2ccccc2O1` (stereo not drawn), for which the Potency entry in test [1], in test [3] and in test [4] was “inactive” each time. Moreover, the outcome in test [2] was inactive.
In the case of `N[C@H](C(=O)O)[C@H]1C[C@@H]1C(=O)O`, the Potency entry in test [1], in test [3] and in test [4] was “inactive” in each case. For the same compound, in test [2], the call was inactive.
As to `C[C@@H](NCCc1ccc(O)cc1)[C@@H](O)c1ccc(O)cc1`, the Potency result in test [1], in test [3] and in test [4] was “inactive” throughout. Moreover, the outcome in test [2] was inactive.
With `CCCC(=O)NCCc1c2n(c3ccc(OC)cc13)CCCc1ccccc1-2`, the Potency entry in test [1], in test [3] and in test [4] was “inactive” each time. For the same compound, the result in test [2] was inactive.
As for `CN[C@H](CC(=O)O)C(=O)O`, the Potency entry in test [1], in test [3] and in test [4] was “inactive” throughout. The call in test [2] was inactive.
For the compound `CC(C)NC[C@H](O)COc1ccc(CC(N)=O)cc1`, the Potency result in test [1], in test [3] and in test [4] was “inactive” each time. Moreover, the result in test [2] was inactive.
As for `CSc1nc(N)c2ncn([C@@H]3O[C@H](COP(=O)(O)OP(=O)(O)O)C(O)[C@H]3O)c2n1` (stereo partly drawn), the Potency result in test [1], in test [3] and in test [4] was “inactive” each time. In addition, in test [2], the outcome was inactive.
For the compound `Cc1ccc2c(c1)C(N1CCN(C)CC1)=Nc1cccnc1N2`, the Potency entry in test [1], in test [3] and in test [4] was “inactive” throughout. The compound was classed as inactive in test [2].
With `Cc1cc2c(cc1Cl)N(C(=O)Nc1ccnc3ccccc13)CC2`, the Potency entry in test [1], in test [3] and in test [4] was “inactive” in each case. Besides, the call in test [2] was inactive.
As to `Cn1c(=O)[nH]c2ncn(C)c2c1=O`, the Potency entry in test [1], in test [3] and in test [4] was “inactive” in each case. Besides, the compound was called inactive in test [2].
With `Cn1cc(C(=O)OCC2CCN(CCNS(C)(=O)=O)CC2)c2ccccc21`, the Potency result in test [1], in test [3] and in test [4] was “inactive” throughout. In addition, the outcome in test [2] was inactive.
As to `Cn1c(=O)c2[nH]c(-c3ccc(S(=O)(=O)O)cc3)nc2n(C)c1=O`, the Potency entry in test [1], in test [3] and in test [4] was “inactive” in each case. In addition, the outcome in test [2] was inactive.
As for `NCCCCN`, the Potency result in test [1], in test [3] and in test [4] was “inactive” throughout. The result in test [2] was inactive.
For `O=C1Cc2c([nH]c3ccc(Br)cc23)-c2ccccc2N1`, the Potency result in test [1] was “inactive”. Moreover, the call in test [2] was inactive. Further, the Potency in test [3] was 5.8 µM (active); in test [4], 2.59 µM (active).
For the compound `CC(C)(CO)Cc1cc(C(C)(C)C)c(O)c(C(C)(C)C)c1`, the Potency entry in test [1], in test [3] and in test [4] was “inactive” each time. For the same compound, the call in test [2] was inactive.
On to `N[C@@H](CS(=O)O)C(=O)O`, for which the Potency result in test [1], in test [3] and in test [4] was “inactive” in each case. Also, the result in test [2] was inactive.
